Assay results: PubChem BioAssay (NCATS)
Records with an inconclusive call do not appear. Activity calls are given as the source filed them. Unless noted, calls follow the shape of the dose curve; as a rule, active = well fitted curve in the direction sought with a large enough effect; inconclusive = small, poorly fitted or top-dose-only effect, or another doubt; inactive = no such curve, though single readings can be large; an effect the other way counts as inactive or inconclusive.

How the values were obtained:
[1] = NS1 protein of Zika virus - qHTS assay to identify small molecule inhibitors in human HEK 293 cells (AID 1347053);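 also: series mostly up to about 46 µM; plate controls were infected untreated cells for no effect and uninfected cells for full effect; nearly all actives have a fitted effect of over 55% in size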
Procedure, shortened: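 In this cell-based screen, HEK 293 cultures received compound for one hour before Zika MR766 at MOI = 0.5. NS1 was quantified 24 hours later by TR-FRET, normalized to virus-free wells and infected wells.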

[2] = biological target: T1, Tyrosine-protein phosphatase non-receptor type substrate 1 (Homo sapiens) + Leukocyte surface antigen CD47 (Homo sapiens) (UniProt P78324+Q08722); test: CD47-SIRPalpha protein protein interaction - HTRF assay qHTS validation (AID 1347058; active = well fitted curve in the direction sought with a large enough effect in the signal ratio, not every such curve was filed as active; the % refers to the signal ratio; also: series mostly up to about 38 µM; 0% is about no effect)
Procedure, shortened: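 Soluble extracellular domains (6His-CD47, Avi-tag-biotinylated SIRPalpha) in PBS pH 7.4 with 0.05% IGEPAL CA-630. Compounds were preincubated 30 min at RT with CD47 and anti-His-Eu, then SIRPalpha and SAV-XL665 were added. TR-FRET 665/615 ratio.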

[3] = biological target: T1, Tyrosine-protein phosphatase non-receptor type substrate 1 (Homo sapiens) + Leukocyte surface antigen CD47 (Homo sapiens); test: CD47-SIRPalpha protein protein interaction - Alpha assay qHTS validation (AID 1347059);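 also: bead proximity luminescence from CD47 binding SIRPalpha after compound preincubation with SIRPalpha; % is scaled to controls: 0 for no effect and ±100 for the full control effect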
Procedure, shortened: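 SIRPalpha-biotin 25 nM + cpd, 30 min RT, dark; add CD47-His 12.5 nM, 30 min; add Ni-NTA/SAV beads 10 ug/mL, 30 min; AlphaScreen. Buffer PBS pH 7.4 + 0.05% IGEPAL CA-630. Non-biotinylated SIRPalpha as control inhibitor.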

[4] = biological target: Parathyroid hormone/parathyroid hormone-related peptide receptor (Homo sapiens) (UniProt Q03431); test: qHTS for PTHR1 Agonists: Optimization Screen against the NCGC LOPAC library (AID 1347079);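 also: GloSensor cAMP luminescence in HEK-293 GP2 cells expressing human PTHR1 with IBMX; 0% is about no effect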
Procedure, shortened: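 HEK-293 GP2 cells, PTHR1 + GloSensor cAMP; 3000 cells/well, o/n. Luciferin + IBMX 0.5mM each (stock), 1 hr 37C. Cpd titration, 1 hr 37C. Lum after 15 min RT. Ctrl M-PTH(1-15) top 10uM.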

[5] = qHTS of pediatric cancer cell lines to identify multiple opportunities for drug repurposing: Primary screen for TC32 cells (AID 1347089); also: % is scaled to controls: 0 for no effect and ±100 for the full control effect; nearly all actives have a fitted effect of over 60% in size
Procedure, shortened: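 TC32 cells, 500-1,000/well in growth medium, compound-treated 48 h at 37 °C; viability from CellTiter-Glo luminescence. Primary screen: MIPE 11-point (0.78 nM–46 µM final), NPC 8-point (0.59 nM–46 µM final); confirmatory at 11-point dilutions.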

[6] = qHTS of pediatric cancer cell lines to identify multiple opportunities for drug repurposing: Primary screen for DAOY cells (AID 1347090);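 also: series mostly up to about 46 µM; plate controls were DMSO for no effect and bortezomib for full effect; nearly all actives have a fitted effect of over 55% in size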
Procedure, shortened: (§1)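 Viability measured as metabolically active cells via CellTiter-Glo luminescence following 48 hours of compound exposure, 11-point dilutions in confirmatory testing. 500-1,000 cells/well plated 5 hours before dosing; controls were DMSO and 2.3 µM bortezomib.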

[7] = qHTS of pediatric cancer cell lines to identify multiple opportunities for drug repurposing: Primary screen for SJ-GBM2 cells (AID 1347091);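 also: plate controls were DMSO neutral control for no effect and bortezomib for full effect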
Procedure, shortened: as §1

[8] = qHTS of pediatric cancer cell lines to identify multiple opportunities for drug repurposing: Primary screen for A673 cells (AID 1347092); also: % is scaled to controls: 0 for no effect and ±100 for the full control effect; nearly all actives have a fitted effect of over 45% in size
Procedure, shortened: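 A673 cells (500-1,000 cells/well) were treated 48 hours at 37 degrees C with compounds at 11-point (0.78 nM to 46 µM) or 8-point (0.59 nM to 46 µM) dilutions. Viability read by CellTiter-Glo luminescence; concentration-response curves fitted.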

[9] = qHTS of pediatric cancer cell lines to identify multiple opportunities for drug repurposing: Primary screen for SK-N-MC cells (AID 1347093);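 also: series mostly up to about 46 µM; plate controls were DMSO neutral control for no effect and bortezomib for full effect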
Procedure, shortened: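 Metabolically active cells were quantified by ATP-dependent luminescence (CellTiter-Glo, 15 min at room temperature) following 48 h treatment. Cells had been plated at 500-1,000 per well and settled for 5 h beforehand.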

[10] = qHTS of pediatric cancer cell lines to identify multiple opportunities for drug repurposing: Primary screen for BT-37 cells (AID 1347094);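 also: series mostly up to about 57 µM; plate controls were DMSO for no effect and bortezomib for full effect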
Procedure, shortened: (§2)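 Cells seeded at 500-1,000 cells/well in growth media, rested 5 hours at 37 degrees C, 5% CO2, then dosed; MIPE compounds at 11-point (from 0.78 nM) and NPC at 8-point (from 0.59 nM) final concentrations. Viability by CellTiter-Glo luminescence after 48 hours.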

[11] = qHTS of pediatric cancer cell lines to identify multiple opportunities for drug repurposing: Primary screen for NB-EBc1 cells (AID 1347095);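 also: plate controls were DMSO neutral control for no effect and bortezomib for full effect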
Procedure, shortened: as §2

[12] = qHTS of pediatric cancer cell lines to identify multiple opportunities for drug repurposing: Primary screen for U-2 OS cells (AID 1347096);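 also: plate controls were DMSO wells for no effect and bortezomib positive control wells for full effect; nearly all actives have a fitted effect of over 50% in size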
Procedure, shortened: (§3)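 Viability after 48 h compound treatment at 37C, 500-1,000 cells/well, read as ATP luminescence with CellTiter-Glo. Primary screens used 11-point (MIPE, 0.78 nM-46 µM) or 8-point (NPC, 0.59 nM-46 µM) final concentrations; follow-up screens used 11-point dilutions.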

[13] = qHTS of pediatric cancer cell lines to identify multiple opportunities for drug repurposing: Primary screen for Saos-2 cells (AID 1347097); also: % is scaled to controls: 0 for no effect and ±100 for the full control effect; nearly all actives have a fitted effect of over 40% in size
Procedure, shortened: as §2

[14] = qHTS of pediatric cancer cell lines to identify multiple opportunities for drug repurposing: Primary screen for SK-N-SH cells (AID 1347098);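 also: DMSO served as neutral control and bortezomib at 2.3 µM as positive control; % is scaled to controls: 0 for no effect and ±100 for the full control effect; nearly all actives have a fitted effect of over 65% in size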
Procedure, shortened: (§4)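 Cells (500-1,000/well) rested 5 h, then received compounds for 48 h; metabolically active cells were measured by CellTiter-Glo luminescence. Final concentrations spanned up to 46 µM (MIPE, 11-point) or 0.59 nM-46 µM (NPC, 8-point) in primary screens, 11-point in follow-ups.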

[15] = qHTS of pediatric cancer cell lines to identify multiple opportunities for drug repurposing: Primary screen for NB1643 cells (AID 1347099);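 also: plate controls were DMSO neutral control for no effect and bortezomib positive control for full effect; nearly all actives have a fitted effect of over 50% in size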
Procedure, shortened: as §2

[16] = qHTS of pediatric cancer cell lines to identify multiple opportunities for drug repurposing: Primary screen for LAN-5 cells (AID 1347100);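 also: plate controls were DMSO neutral control for no effect and bortezomib positive control for full effect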
Procedure, shortened: as §3

[17] = qHTS of pediatric cancer cell lines to identify multiple opportunities for drug repurposing: Primary screen for BT-12 cells (AID 1347101);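 also: plate controls were DMSO for no effect and bortezomib positive control for full effect; nearly all actives have a fitted effect of over 25% in size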
Procedure, shortened: as §4

[18] = qHTS of pediatric cancer cell lines to identify multiple opportunities for drug repurposing: Primary screen for Rh18 cells (AID 1347102); also: % is scaled to controls: 0 for no effect and ±100 for the full control effect; nearly all actives have a fitted effect of over 65% in size
Procedure, shortened: as §3

[19] = qHTS of pediatric cancer cell lines to identify multiple opportunities for drug repurposing: Primary screen for OHS-50 cells (AID 1347103);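 also: plate controls were DMSO neutral control for no effect and bortezomib positive control for full effect; nearly all actives have a fitted effect of over 40% in size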
Procedure, shortened: as §4

[20] = qHTS of pediatric cancer cell lines to identify multiple opportunities for drug repurposing: Primary screen for RD cells (AID 1347104);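 also: plate controls were DMSO for no effect and bortezomib for full effect; nearly all actives have a fitted effect of over 55% in size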
Procedure, shortened: as §2

Sequence of Parathyroid hormone/parathyroid hormone-related peptide receptor (Homo sapiens) (Q03431 whole entry, looked up): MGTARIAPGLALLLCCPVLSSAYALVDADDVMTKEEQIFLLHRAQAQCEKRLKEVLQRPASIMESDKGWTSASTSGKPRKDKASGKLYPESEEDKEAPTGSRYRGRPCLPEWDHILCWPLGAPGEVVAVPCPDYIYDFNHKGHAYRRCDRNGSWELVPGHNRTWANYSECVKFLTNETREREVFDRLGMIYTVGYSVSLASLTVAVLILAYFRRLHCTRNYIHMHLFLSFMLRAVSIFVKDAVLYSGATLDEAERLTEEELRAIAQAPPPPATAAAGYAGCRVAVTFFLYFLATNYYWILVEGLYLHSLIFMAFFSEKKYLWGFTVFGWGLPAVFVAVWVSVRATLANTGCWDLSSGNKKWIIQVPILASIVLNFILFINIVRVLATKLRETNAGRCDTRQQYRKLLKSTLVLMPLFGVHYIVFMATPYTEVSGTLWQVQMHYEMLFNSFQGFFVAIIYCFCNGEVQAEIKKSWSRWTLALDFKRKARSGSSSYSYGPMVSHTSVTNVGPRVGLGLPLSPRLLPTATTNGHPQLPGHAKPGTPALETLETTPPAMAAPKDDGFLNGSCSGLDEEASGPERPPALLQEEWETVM
T1 sequence (P78324 whole entry, looked up, the tested form may be a part): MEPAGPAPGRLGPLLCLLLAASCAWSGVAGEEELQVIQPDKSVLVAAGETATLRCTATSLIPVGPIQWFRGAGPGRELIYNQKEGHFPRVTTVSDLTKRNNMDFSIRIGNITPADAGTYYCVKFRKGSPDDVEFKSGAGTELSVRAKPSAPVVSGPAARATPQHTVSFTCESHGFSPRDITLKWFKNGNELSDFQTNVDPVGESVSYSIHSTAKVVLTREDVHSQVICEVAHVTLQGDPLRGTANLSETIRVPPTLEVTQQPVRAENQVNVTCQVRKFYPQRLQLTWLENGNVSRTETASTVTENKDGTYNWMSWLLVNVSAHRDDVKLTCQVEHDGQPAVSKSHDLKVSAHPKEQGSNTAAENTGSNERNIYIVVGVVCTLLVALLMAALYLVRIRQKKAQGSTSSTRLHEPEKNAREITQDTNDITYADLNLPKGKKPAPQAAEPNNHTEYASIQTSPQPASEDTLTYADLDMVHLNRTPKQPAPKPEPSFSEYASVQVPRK
T1 sequence (Q08722 whole entry, looked up, the tested form may be a part): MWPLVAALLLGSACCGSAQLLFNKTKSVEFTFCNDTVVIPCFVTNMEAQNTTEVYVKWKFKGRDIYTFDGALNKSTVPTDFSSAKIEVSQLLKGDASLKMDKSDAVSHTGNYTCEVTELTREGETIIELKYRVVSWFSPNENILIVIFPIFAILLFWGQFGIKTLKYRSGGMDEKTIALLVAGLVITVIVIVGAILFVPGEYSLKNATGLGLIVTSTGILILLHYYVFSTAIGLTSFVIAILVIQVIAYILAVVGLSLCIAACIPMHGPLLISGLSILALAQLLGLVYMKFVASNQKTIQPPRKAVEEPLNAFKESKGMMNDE

CCCC1O[C@@H]2C[C@H]3[C@@H]4CCC5=CC(=O)C=C[C@]5(C)[C@H]4[C@@H](O)C[C@]3(C)[C@]2(C(=O)CO)O1 (some centres undefined)
inactive: Potency [1] | outcome [2] | Potency [3] | outcome [4]

CCC(=O)c1c(O)cc(O)cc1O
inactive: Potency [1] | Potency [5] | Potency [6] | Potency [7] | Potency [8] | Potency [9] | Potency [10] | Potency [11] | Potency [12] | Potency [13] | Potency [14] | Potency [15] | Potency [16] | Potency [17] | Potency [18] | Potency [19] | Potency [20]

CC(=O)OCC(=O)[C@@]12N=C(C)O[C@@H]1C[C@H]1[C@@H]3CCC4=CC(=O)C=C[C@]4(C)[C@H]3[C@@H](O)C[C@@]12C
inactive: Potency [1] | Potency [5] | Potency [6] | Potency [7] | Potency [8] | Potency [9] | Potency [10] | Potency [11] | Potency [12] | Potency [13] | Potency [14] | Potency [15] | Potency [16] | Potency [17] | Potency [18] | Potency [19] | Potency [20]

CNCCC(Oc1ccccc1C)c1ccccc1 (centres undefined)
inactive: Potency [1] | outcome [2] | Potency [3] | outcome [4]

CC1(C)O[C@@H]2[C@@H](CO[C@@]3(COS(N)(=O)=O)OC(C)(C)O[C@@H]23)O1
inactive: Potency [1] | Potency [5] | Potency [6] | Potency [7] | Potency [8] | Potency [9] | Potency [10] | Potency [11] | Potency [12] | Potency [13] | Potency [14] | Potency [15] | Potency [16] | Potency [17] | Potency [18] | Potency [19] | Potency [20]

CC(C)COC(=O)OCN1C(=O)CN(CCN2CC(=O)N(COC(=O)OCC(C)C)C(=O)C2)CC1=O
inactive: Potency [1] | outcome [2] | Potency [3] | outcome [4]

CC(O)(P(=O)(O)O)P(=O)(O)O
inactive: Potency [1] | Potency [5] | Potency [6] | Potency [7] | Potency [8] | Potency [9] | Potency [10] | Potency [11] | Potency [12] | Potency [13] | Potency [14] | Potency [15] | Potency [16] | Potency [17] | Potency [18] | Potency [19]

CNCCC=C1c2ccccc2CCc2ccccc21
inactive: Potency [1] | outcome [2] | Potency [3] | outcome [4]

C1CCc2nnnn2CC1
inactive: Potency [1] | outcome [2] | Potency [3]

CCCn1c(=O)[nH]c(=O)c2[nH]cnc21
inactive: Potency [1] | outcome [2] | Potency [3] | outcome [4]

CCN1CCCC1=O
inactive: Potency [1] | Potency [5] | Potency [6] | Potency [7] | Potency [8] | Potency [9] | Potency [10] | Potency [12] | Potency [13] | Potency [14] | Potency [15] | Potency [16] | Potency [17] | Potency [18] | Potency [19] | Potency [20]

COc1cc(/C=C/C(=O)O[C@H]2CC[C@]34C[C@]35CC[C@]3(C)[C@@H]([C@H](C)CCC=C(C)C)CC[C@@]3(C)[C@@H]5CC[C@H]4C2(C)C)ccc1O
inactive: Potency [1] | Potency [5] | Potency [6] | Potency [7] | Potency [8] | Potency [9] | Potency [10] | Potency [11] | Potency [12] | Potency [13] | Potency [14] | Potency [15] | Potency [17] | Potency [18] | Potency [20]

Nc1ccc(/C=C/c2ccc(N)cc2S(=O)(=O)O)c(S(=O)(=O)O)c1
inactive: activity change, negative = inhibition [1] -8.83% [at 0.593 µM] | activity change, negative = cytotoxic [5] 14.3% [at 0.594 µM] | activity change, negative = cytotoxic [6] 10% [at 0.597 µM] | activity change, negative = cytotoxic [7] 4.37% [at 0.597 µM] | activity change, negative = cytotoxic [8] 1.22% [at 0.597 µM] | activity change, negative = cytotoxic [9] -3.26% [at 0.597 µM] | activity change, negative = cytotoxic [10] 22.8% [at 0.745 µM] | activity change, negative = cytotoxic [11] 25.1% [at 0.597 µM] | activity change, negative = cytotoxic [12] 17% [at 0.597 µM] | activity change, negative = cytotoxic [13] 2.49% [at 0.597 µM] | activity change, negative = cytotoxic [14] 12.2% [at 0.741 µM] | activity change, negative = cytotoxic [16] 21.1% [at 0.597 µM] | activity change, negative = cytotoxic [17] 16.8% [at 0.745 µM] | activity change, negative = cytotoxic [18] 24% [at 0.597 µM] | activity change, negative = cytotoxic [19] 19.6% [at 0.73 µM] | activity change, negative = cytotoxic [20] 13.1% [at 0.597 µM]

CCN(CC)CCNC(=O)COc1ccc(Cl)cc1
inactive: Potency [1] | Potency [5] | Potency [6] | Potency [7] | Potency [8] | Potency [9] | Potency [10] | Potency [12] | Potency [13] | Potency [14] | Potency [15] | Potency [17] | Potency [18] | Potency [19] | Potency [20]

CN1CCC[C@@H]1c1cccnc1
inactive: Potency [1] | Potency [5] | Potency [6] | Potency [7] | Potency [8] | Potency [9] | Potency [10] | Potency [11] | Potency [12] | Potency [13] | Potency [14] | Potency [16] | Potency [17] | Potency [18] | Potency [19] | Potency [20]

CCOC(=O)OC(C)OC1=C(C(=O)Nc2ccccn2)N(C)S(=O)(=O)c2ccccc21 (centres undefined)
inactive: Potency [1] | Potency [5] | Potency [6] | Potency [7] | Potency [8] | Potency [9] | Potency [10] | Potency [12] | Potency [13] | Potency [14] | Potency [15] | Potency [16] | Potency [17] | Potency [18] | Potency [20]

O=c1[nH]c(=O)n([C@H]2CCCO2)cc1F
inactive: Potency [1] | Potency [5] | Potency [6] | Potency [7] | Potency [8] | Potency [9] | Potency [10] | Potency [11] | Potency [12] | Potency [13] | Potency [14] | Potency [16] | Potency [17] | Potency [18] | Potency [19]

COc1ccc(C2C(=O)c3ccccc3C2=O)cc1
inactive: Potency [1] | Potency [5] | Potency [6] | Potency [7] | Potency [8] | Potency [9] | Potency [10] | Potency [11] | Potency [12] | Potency [13] | Potency [14] | Potency [15] | Potency [16] | Potency [17] | Potency [18] | Potency [20]
